{
  "source": "PubChem BioAssay (NCATS)",
  "note": "Records with an inconclusive call do not appear. Entries that show only a call come without a potency. Calls of active or inactive are those of the source. Calls come from the whole dose curve; as a rule, active = well fitted inhibition curve with a large enough effect; inconclusive = small, poorly fitted or top-dose-only effect; inactive = flat fitted curve, though single readings scatter. Potency is the fitted concentration of half-maximal effect.",
  "data": [
    {"target": "Calcium and integrin-binding protein 1 (Homo sapiens) (UniProt Q99828)", "sequence (Q99828 whole entry, looked up)": "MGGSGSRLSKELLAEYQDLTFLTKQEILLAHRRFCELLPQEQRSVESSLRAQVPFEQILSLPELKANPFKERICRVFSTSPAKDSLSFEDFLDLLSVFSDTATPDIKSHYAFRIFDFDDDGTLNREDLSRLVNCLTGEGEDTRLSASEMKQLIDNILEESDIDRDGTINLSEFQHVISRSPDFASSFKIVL", "assay": "Primary qHTS for Identification of Calcium Integrin Binding Protein 1 (CIB1) Competitor (AID 1508620)", "conditions": "CIB1-GST / FITC-alphaIIb peptide fluorescence polarization; series mostly up to 114 µM", "procedure,_shortened": "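CIB1-GST (1 uM final) and compound incubated 15 min at room temperature before adding FITC-alphaIIb peptide tracer (100 nM final). Competition for binding read by fluorescence polarization (ex 480, em 540) after another 15 min at room temperature.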", "values": [
      {"compound": "CCOC(=O)c1ccc(-c2ccc3ncnc(N(C)Cc4ccc(C)o4)c3c2)o1", "Potency": "inactive"},
      {"compound": "O=C(Nc1ccc(-c2nc3ccccc3[nH]2)cc1)c1ccc(-c2ccccc2)cc1", "Potency": "inactive"},
      {"compound": "O=Cc1c(-c2ccccc2)no[n+]1[O-]", "Potency": "50.1 µM (active)"},
      {"compound": "Cc1c(C(=O)O)[nH]c2c1C(=O)CC(c1ccco1)C2", "note": "(centres undefined)", "Potency": "inactive"},
      {"compound": "Cn1nnnc1Sc1ncnc2scc(-c3cccc([N+](=O)[O-])c3)c12", "Potency": "inactive"},
      {"compound": "O=C1CCc2cc(S(=O)(=O)Nc3ccc(-c4ccccc4)cc3)ccc2N1", "Potency": "inactive"},
      {"compound": "CCOC(=O)c1nn(-c2ccccc2)c(=O)c2c(N)scc12", "Potency": "inactive"},
      {"compound": "COc1ccc([C@H]2[C@H](c3ccccc3)C(=O)N2Cc2ccccc2)cc1COc1ccc(NC(C)=O)cc1", "Potency": "inactive"},
      {"compound": "O=C(CNC(=O)c1ccc2ccccc2c1)OC(C(=O)Nc1cc(C(F)(F)F)ccc1Cl)c1ccccc1", "note": "(centres undefined)", "Potency": "inactive"},
      {"compound": "NCCC(=O)Nc1cccc(-c2nn3c(=O)cc(N4CCNCC4)nc3s2)c1", "Potency": "inactive"},
      {"compound": "NC(=O)C1CCN(c2ncnc(-c3ccc4c(c3)OCCCO4)n2)CC1", "Potency": "inactive"},
      {"compound": "Cc1ccc(-c2nc3ccccc3[nH]2)cc1NC(=O)c1ccc(-c2cccc(Cl)c2)o1", "Potency": "inactive"},
      {"compound": "CC1(C)CC(=O)C2=C(C1)NC(Nc1nc3ccccc3o1)=NC21CCCC1", "Potency": "inactive"},
      {"compound": "COc1cc(O)c(C(CC(=O)N2CCC(C)CC2)c2ccc(OC)c(OC)c2)c(OC)c1", "note": "(centres undefined)", "Potency": "inactive"},
      {"compound": "Cc1cccc(S(=O)(=O)N2CCN(S(=O)(=O)c3ccc4c(c3)OCCO4)CC2)c1", "Potency": "inactive"},
      {"compound": "O=c1c2ccccc2nc2sc(Nc3ccc4c(c3)OCO4)nn12", "Potency": "inactive"},
      {"compound": "O=S(=O)(Nc1ccccc1)c1ccc(NCc2cccc(Cl)c2O)cc1", "Potency": "inactive"},
      {"compound": "Cc1cc(C)cc(Cn2ncc3c4sc(C)cc4n(C)c3c2=O)c1", "Potency": "inactive"},
      {"compound": "COc1cccc(NCc2ccc(O)c3ncccc23)n1", "Potency": "inactive"},
      {"compound": "O=C1NC2=C(C(=O)CCC2)C(c2ccccc2Cl)N1", "note": "(centres undefined)", "Potency": "inactive"},
      {"compound": "COc1ccc(N2C[C@]34C=C[C@H](O3)C(C(=O)O)C4C2=O)cc1OC", "note": "(some centres undefined)", "Potency": "inactive"},
      {"compound": "COc1cc(F)c(S(=O)(=O)N2CCCN(S(=O)(=O)c3ccc(N)cc3)CC2)c(F)c1", "Potency": "inactive"},
      {"compound": "O=C1CN(S(=O)(=O)c2ccc3c(c2)OCCO3)CCN1S(=O)(=O)c1c(F)cccc1F", "Potency": "inactive"},
      {"compound": "FC(F)(F)c1ccc(N2CCN(C(=S)Nc3ccccn3)CC2)cc1", "Potency": "inactive"},
      {"compound": "Cc1c(P(=O)(c2ccccc2)c2ccccc2)c2ccccc2n1C", "Potency": "inactive"},
      {"compound": "O=S(=O)(NCc1ccccc1)c1ccc(O)c2ncccc12", "Potency": "inactive"},
      {"compound": "O=S1(=O)N=C(Oc2cccc(Br)c2)c2ccccc21", "Potency": "inactive"},
      {"compound": "CCCCNC(=S)NCCCN(Cc1ccc(Cl)c(Cl)c1)c1ccc(Br)cn1", "Potency": "inactive"},
      {"compound": "COc1ccc(C2c3c(ncn(CCCc4ccccc4)c3=N)Oc3ccc4ccccc4c32)cc1OC", "note": "(centres undefined)", "Potency": "inactive"},
      {"compound": "CNc1oc(-c2ccc3c(c2)OCCO3)nc1C#N", "Potency": "inactive"},
      {"compound": "Oc1cc(-c2ccc(N3CCCCC3)nc2)cc2cccnc12", "Potency": "inactive"},
      {"compound": "Cc1cc2c(s1)c1cnn(Cc3cc(F)cc(F)c3F)c(=O)c1n2C", "Potency": "inactive"},
      {"compound": "COc1ccc(-c2c(NC(C)=O)sc3c2CCNC3)cc1", "Potency": "inactive"},
      {"compound": "Cc1cc2c(s1)c1cnn(Cc3ccc(Cl)c(F)c3)c(=O)c1n2C", "Potency": "inactive"},
      {"compound": "CC(=O)Nc1ccccc1NC(=O)c1cnn2c(C)cc(C)nc12", "Potency": "inactive"},
      {"compound": "Cc1nnc(-c2cnn(C)c2N)n1Cc1cncn1C", "Potency": "inactive"},
      {"compound": "O=C1CCCC2=C1C1(CCCC1)N=C(Nc1nc3cc(Cl)ccc3o1)N2", "Potency": "inactive"},
      {"compound": "COc1ccccc1C1=Nn2c(nnc2-c2ccccc2O)SC1", "Potency": "inactive"},
      {"compound": "Cc1cc(NS(=O)(=O)c2cc3c(cc2N[C@@H](C)CO)NC(=O)CC3)ccc1F", "Potency": "inactive"}
    ]}
  ]
}
